Source: PubChem BioAssay
Activity calls are given as the source filed them.

What was measured:
[1] = A549 cell viability effects, profiling panel, calcein-AM fluorescence, 48 h, basal (AID 1162); settings: higher = more signal
[2] = adipocyte viability effects, profiling panel, cell-based, 3T3-L1 adipocytes, calcein-AM fluorescence, 48 h, basal (AID 1163); settings: 3T3-L1 adipocytes viability, higher = more signal
[3] = HepG2 cell viability effects, profiling panel, calcein-AM fluorescence, 48 h, basal (AID 1164); settings: higher = more signal
[4] = MM1S cell viability effects, profiling panel, calcein-AM fluorescence, 48 h, basal (AID 1165); settings: higher = more signal;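 note: viability of MM1S multiple myeloma cells under basal unstimulated conditions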
[5] = basal RPMI8226 viability, no added stimulus, profiling panel, cell-based, calcein-AM fluorescence, 48 h, PK04 Diversity Set (AID 1166); settings: RPMI8226 myeloma viability, higher = more signal;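 note: cells grown under basal conditions without added stimulus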
[6] = basal HepG2 mitochondrial membrane potential changes, profiling panel, cell-based, JC-1 fluorescence, 24 h, 100 nL compound (AID 1167); settings: higher = more signal
[7] = basal 3T3-L1 adipocyte mitochondrial potential changes, profiling panel, cell-based, JC-1 fluorescence, 3T3-L1 adipocytes, 24 h, 100 nL compound (AID 1168); settings: JC-1 mitochondrial fluorescence, higher = more signal, called active from +8 up or from −8 down
[8] = basal RPMI8226 mitochondrial membrane potential changes, profiling panel, cell-based, JC-1 fluorescence, 24 h, 100 nL compound (AID 1169); settings: RPMI8226 myeloma, JC-1 mitochondrial potential fluorescence, higher = more signal
[9] = basal MM1S mitochondrial membrane potential changes, profiling panel, cell-based, JC-1 fluorescence, 24 h, 100 nL compound (AID 1170); settings: higher = more signal
[10] = A549 lung cancer cell viability effects, profiling panel, resazurin fluorescence, 24 h, PK04 Diversity Set (AID 1171); settings: higher = more signal, called active from +8 up or from −8 down
Note: test concentration not given here.

SMILES	z-score [1]	z-score [2]	z-score [3]	z-score [4]	z-score [5]	z-score [6]	z-score [7]	z-score [8]	z-score [9]	z-score [10]
O=C(CCN1CCOCC1)c1cccc(O)c1	0.867	0.75	-0.891	-3.16	-1.74	0.109	-0.163 (inactive)	-0.0964	-2.97	0.36 (inactive)
COC(=O)[C@@]1(Cc2ccc(OC)cc2)[C@H]2c3cc(C(=O)N4CCCC4)n(Cc4ccccn4)c3C[C@H]2CN1C(=O)c1ccccc1	-0.87	0.588	-0.379	-1.9	-0.676	1.85	-0.85 (inactive)	0.556	0.208	-0.823 (inactive)
COC(=O)[C@]1(Cc2ccccc2N=[N+]=[N-])N=C(c2ccc(OCCCO)cc2)O[C@@H]1c1ccccc1N=[N+]=[N-]	-3.83	-0.504	-5.54	-3.59	-3.94	-2.39	-0.708 (inactive)	-1.2	-2.8	-2.87 (inactive)
COc1ccc(CCNC(=O)[C@@]2(c3ccc([N+](=O)[O-])cc3)CC(=O)N(CC34CC5CC(CC(C5)C3)C4)[C@@H]2c2ccc(CO)cc2)cc1	-2.36	0.369	-1.88	-2.98	-4.23	1.23	-0.626 (inactive)	-0.857	-0.452	-2.29 (inactive)
O=C(O)[C@@]1(Cc2ccccc2)N=C(c2ccc(OCCCO)cc2)O[C@H]1c1ccccc1	0.83	-0.664	-0.235	0.275	0.237	0.628	1.29 (inactive)	-0.182	-0.558	0.575 (inactive)
COC(=O)[C@@]1(Cc2ccccc2)[C@H]2c3cc(C(=O)N(C)C)n(Cc4c(-c5ccccc5)noc4C)c3C[C@H]2CN1C(=O)c1ccccc1	-0.914	-1	-1.41	-1.05	-1.09	2.14	-1.05 (inactive)	0.168	-0.822	-0.702 (inactive)
Cc1cc(C)c(C(O)C2C=CC3C(=O)N(c4ccccc4)C(=O)C3N2Nc2ccc(C#N)cc2)c(C)c1 (stereo not given)	0.0841	-1.06	1.33	-0.448	-0.127	-1.71	-1.51 (inactive)	0.211	-0.308	0.0763 (inactive)
CCN(CC)c1ccc(N2CC=CC34O[C@@H]5/C=C\CCCOC(=O)C5[C@H]3C(=O)N(C(CO)C(C)C)[C@@H]4C2=O)cc1 (stereo not given in full)	-0.0889	0.102	0.825	0.905	-0.62	-0.243	-0.0916 (inactive)	0.139	-0.26	-0.506 (inactive)
C=CCC(OC(C)=O)[C@@H]1[C@@H](N(Cc2cccc3ccccc23)C(=O)c2cccc3ccccc23)c2cc(OCCCO)ccc2N1C(=O)c1ccc2ccccc2n1 (stereo not given in full)	-0.7	0.161	-0.571	-0.399	-0.128	0.978	-1.2 (inactive)	-0.133	0.248	0.0076 (inactive)
CCOC(=O)[C@H]1C/C=C/C[C@H](C(=O)OCC)C(=O)O[C@H]2[C@@H](OC)O[C@H](CO)[C@@H](OC(=O)Nc3ccc4c(c3)OCO4)[C@@H]2OC1=O	-2.58	-0.256	-5	-3.35	-4.14	-3.1	1.56 (inactive)	-0.975	-1.75	-5 (inactive)
O=C1N(CCS(=O)(=O)c2ccccc2)Cc2ccccc2C[C@]12N=C(c1ccc(OCCCO)cc1)O[C@@H]2c1ccccc1	1.82	1.36	1.17	0.835	-0.962	-0.589	0.603 (inactive)	-1.08	0.309	-3.17 (inactive)
O=C(NCc1ccccc1)[C@]1(CCS(=O)(=O)c2ccccc2)N=C(c2ccc(OCCCO)cc2)O[C@@H]1c1ccccc1	-0.649	0.0335	-0.708	-0.478	-0.651	1.24	0.499 (inactive)	-0.762	-1.75	-0.704 (inactive)
Cc1cc(C)c(C(O)C2C=CC3C(=O)N(C)C(=O)C3N2Nc2ccccc2)c(C)c1 (stereo not given)	-1.02	-0.904	-0.798	-0.305	-0.681	-1.73	-1 (inactive)	-0.207	0.434	-0.551 (inactive)
COC(=O)[C@@]1(Cc2ccc(OC)cc2)[C@H]2c3cc(C(=O)N4CCCC4)n(Cc4cc(F)cc5c4OCOC5)c3C[C@H]2CN1C(=O)c1ccccc1	-1.67	-0.151	-0.675	-3.31	-3.81	0.912	-0.562 (inactive)	-0.753	-2.72	-1.5 (inactive)
[N-]=[N+]=NCc1ccccc1C[C@@]1(C(=O)N2CCOCC2)N=C(c2ccc(OCCCO)cc2)O[C@@H]1c1ccccc1CN=[N+]=[N-]	0.052	-0.19	1.29	-0.757	-2.91	0.883	0.612 (inactive)	-0.997	-1.15	-1.46 (inactive)
CC(=O)NCCCC[C@@H]1NC(=O)[C@H]2C[C@@H](C(=O)NCCCCCC[N+](C)(C)C)[C@@H](c3cccc(OCCO)c3)N2C1=O	-0.144	1.14	-0.827	0.385	-0.418	-1.44	0.326 (inactive)	-0.135	-0.872	0.925 (inactive)
CC(C)Cc1ccc(CN2CC[C@@H](NS(=O)(=O)c3ccccc3)C2)cc1	-0.977	-0.568	-1.63	-3.18	-3.72	-1.13	0.787 (inactive)	-0.414	-2.29	-0.235 (inactive)
COCCOC(=O)N1C(=O)[C@@]2(c3cc(C#CC4=CCCCC4)ccc31)[C@H](C(=O)NC[C@H](O)c1ccccc1)[C@H]1C(=O)O[C@H](c3ccccc3)[C@H](c3ccccc3)N1[C@@H]2c1ccc(O)cc1	-0.144	1.3	-0.34	-2.81	-3.45	-2.71	1.35 (inactive)	-0.657	0.0116	-1.09 (inactive)
O=C1C2C=CC(C(O)c3cccs3)N(Nc3ccccc3F)C2C(=O)N1c1ccccc1 (stereo not given)	-0.543	0.289	-0.901	0.46	0.167	-0.686	0.321 (inactive)	0.635	-0.947	0.433 (inactive)
CCCCC(CC)C(O)C1C=CC2C(=O)N(c3ccccc3)C(=O)C2N1Nc1ccccc1 (stereo not given)	-0.5	0.0749	-0.315	-0.137	-0.841	-2.35	0.633 (inactive)	-0.48	0.00945	-0.885 (inactive)
CCOC(=O)C1=CCC(c2ccc([N+](=O)[O-])cc2)N(S(=O)(=O)c2ccc(C)cc2)C1 (stereo not given)	-0.561	-1.29	0.0862	-0.0901	-1.17	2.63	-0.769 (inactive)	0.877	-2.12	0.395 (inactive)
COc1cccc(C(=O)O[C@H]2CC[C@]3(C)C4=C(CCC3C2(C)C)[C@]2(C)CC[C@H]([C@H](C)CCCC(C)C)[C@@]2(C)CC4)c1 (stereo not given in full)	0.583	0.146	0.689	-0.56	0.241	1.28	0.387 (inactive)	-0.0502	-1.49	0.479 (inactive)
C=CCOC(=O)[C@@H]1[C@H]2C(=O)O[C@H](c3ccccc3)[C@H](c3ccccc3)N2[C@H](c2ccc(OCCOC(=O)[C@@H]3C[C@@H]4C(=O)N[C@@H](Cc5ccccc5)C(=O)N4[C@@H]3c3cccc(OCCO)c3)cc2)[C@@]12C(=O)Nc1ccc(I)cc12	-1.15	0.185	-0.0074	0.359	-1.1	-1.57	0.235 (inactive)	-0.505	-1.14	0.789 (inactive)
COc1ccc(C(=O)Nc2cccc(CN3C(=O)[C@]4(O[C@H](CC(=O)N5CCC[C@H]5CO)[C@@H]([Si](C)(C)c5ccc(OC)cc5)[C@@H]4C)c4ccccc43)c2)cc1	-0.806	0.902	-3.13	-2.71	-4.33	-1.73	0.248 (inactive)	-1.1	-1.64	-2.2 (inactive)
Cc1c(NC(=O)CC#N)c(=O)n(-c2ccccc2)n1C	1.62	0.317	0.954	0.0823	0.106	1.42	0.166 (inactive)	-0.128	-0.63	0.234 (inactive)
COC(=O)c1ccc(OC)c(/C=C\CC(OC(C)=O)c2ccccc2)c1 (stereo not given)	-1.01	0.386	-0.753	-1.4	-2.39	-0.995	-1.15 (inactive)	-0.578	0.0862	0.519 (inactive)
N#Cc1ccc(NN2C(C(O)c3cccs3)C=CC3C(=O)N(c4ccccc4)C(=O)C32)cc1 (stereo not given)	0.594	-0.327	1.01	-0.0964	-0.598	-0.307	-0.0937 (inactive)	0.49	-0.218	0.234 (inactive)
CCOC(=O)C[C@H]1[C@H](OC(=O)c2ccc(-c3ccccc3)cc2)[C@@H](NC(=O)c2ccc(-c3ccccc3)cc2)c2cc(OCCCO)ccc2N1C(=O)Cc1ccc(OC)cc1	-0.457	0.485	-0.0494	-0.781	0.0196	1.15	0.458 (inactive)	-0.00497	0.413	0.0992 (inactive)
COCCOC(=O)N1C(=O)[C@@]2(c3cc(C#CCCO)ccc31)[C@H](c1ccccc1OCCO)N1[C@H](c3ccccc3)[C@H](c3ccccc3)OC(=O)[C@H]1[C@@H]2C(=O)N1CCN(c2ncccn2)CC1	-0.442	-0.692	0.0682	-0.448	-0.0718	0.609	0.188 (inactive)	-0.0523	-1.1	-0.467 (inactive)
C=CCNC(=O)[C@@H]1[C@H]2C(=O)O[C@H](c3ccccc3)[C@H](c3ccccc3)N2[C@H](c2ccccc2OCCO)[C@@]12C(=O)Nc1ccc(C#CC3=CCCCC3)cc12	-1.77	1.98	-2.85	-3.09	-3.42	-1.79	2.32 (inactive)	-0.853	-1.17	-1.49 (inactive)
